Test results as given in PubChem BioAssay.

Assay: probe aCHRDL2 binding to arrayed compounds – biochemical, biotinylated probe, 635/667 nm fluorescence, primary screen (AID 1100)
Conditions: small-molecule microarray, higher = more signal

| Compound | composite z-score |
| --- | --- |
| O=C1C2C=CC(C(O)C3CC=CCC3)N(Nc3ccccc3)C2C(=O)N1c1ccccc1 (stereo not given) | 1.12 |
| [N-]=[N+]=Nc1ccccc1C[C@@]1(C(=O)N2CCOCC2)N=C(c2ccc(OCCCO)cc2)O[C@@H]1c1ccccc1 | 0.59 |
| CCC#CCN(Cc1ccccc1Br)[C@H](/C=C/C1CC1)[C@@H](O)Cc1ccccc1 | 0.952 |
| Cc1ccc(F)cc1S(=O)(=O)N[C@@H]1CCN(Cc2ccc(Br)cc2)C1 | -0.418 |
| CC1CC/C=C\[C@H]2OC34C=CCN(C(C)C)C(=O)[C@H]3N(CCO)C(=O)[C@@H]4C2C(=O)O1 (stereo not given in full) | 0.701 |
| CCOC(=O)C[C@H]1[C@H](OC(=O)c2cc3ccccc3oc2=O)[C@@H](NC(=O)CC(C)C)c2cc(OCCCO)ccc2N1C(=O)c1ccc2ccccc2n1 | -0.53 |
| [N-]=[N+]=Nc1ccccc1C[C@]1(C(=O)NCCN2CCOCC2)COC(c2ccc(OCCCO)cc2)=N1 | 0.909 |
| COC(=O)[C@]1(CCS(=O)(=O)c2ccccc2)N=C(c2ccc(OCCCO)cc2)O[C@@H]1c1ccccc1N=[N+]=[N-] | 1.12 |
| COc1ccc(CCNC(=O)[C@@H]2c3ccccc3C(=O)N(C3CCCCC3)[C@H]2c2ccc(CO)cc2)cc1 | 0.692 |
| O=C(NCc1ccc(F)cc1)[C@H]1C[C@H]2C(=O)NCC(=O)N2[C@H]1c1ccc(O)cc1 | 0.112 |
| CC(c1ccccc1)C(O)C1C=CC2C(=O)N(C)C(=O)C2N1Nc1ccccc1 (stereo not given) | 1.2 |
| COc1ccc(C#Cc2ccc3c(c2)[C@]2(C(=O)N3)[C@H](c3ccc(O)cc3)N3[C@H](c4ccccc4)[C@H](c4ccccc4)OC(=O)[C@H]3[C@@H]2C(=O)Nc2nc3ccccc3s2)cc1 | 0.342 |
| CC1=C2[C@@H](CCc3ccccc3)OB(O)C[C@@H]2[C@@H]2C(=O)N(C)C(=O)[C@@H]2C1 | -0.223 |
| COc1cccc(C)c1NC(=O)O[C@H]1[C@H](OC(=O)Nc2ccc3c(c2)OCO3)[C@@H](OC(=O)Nc2ccc3c(c2)OCO3)[C@@H](OC)O[C@@H]1CO | 0.232 |
| CC(C)N1C(=O)c2ccccc2[C@@H](C(=O)NCCN2CCOCC2)[C@@H]1c1ccc(CO)cc1 | 0.917 |
| CCCCN1CC=CC23O[C@@H]4/C=C\CCCOC(=O)C4[C@H]2C(=O)N(CCO)[C@@H]3C1=O (stereo not given in full) | 0.644 |
| CCCNC(=O)[C@@]1(C)c2ccccc2C(=O)N(c2ccc(C)cn2)[C@H]1c1ccc(CO)cc1 | 0.649 |
| N#Cc1ccc(NN2C(C(O)c3ccc(Br)cc3)C=CC3C(=O)N(c4ccccc4)C(=O)C32)cc1 (stereo not given) | 0.905 |

| Compound | composite z-score |
| --- | --- |
| O=C(O)[C@@H]1[C@@H]2C(=O)N(c3ccccc3)C(=O)[C@@H]2C[C@@H]1Sc1ccccc1 | 0.519 |
| CCCNC(=O)[C@@H]1c2ccccc2C(=O)N(Cc2ccc(OC(F)(F)F)cc2)[C@H]1c1ccc(CO)cc1 | 0.653 |
| COCCOC(=O)N1C(=O)[C@@]2(c3cc(C#CCCO)ccc31)[C@H](c1ccc(OCCO)cc1)N1[C@H](c3ccccc3)[C@H](c3ccccc3)OC(=O)[C@H]1[C@@H]2C(=O)Nc1nc2ccccc2s1 | 0.771 |
| CN(C)C(=O)[C@]1(CCC(=O)OC(C)(C)C)N=C(c2ccc(OCCCO)cc2)O[C@@H]1c1ccccc1CN=[N+]=[N-] | 1.08 |
| CCCC=C(CCC)[C@@H](NS(=O)(=O)c1ccc(C(F)(F)F)cc1)c1ccccc1 | 0.614 |
| CCCCC(CC)C(O)C1C=CC2C(=O)N(C)C(=O)C2N1Nc1ccccc1 (stereo not given) | 0.0302 |
| COC(=O)c1c(CC[C@@H](CO)NC(=O)N2CCC[C@H]2Cn2cc(C3(O)CCCCC3)nn2)oc(C(C)=O)c1C(=O)OC | -0.404 |
| C=CC[C@]1(C(=O)N2CCCCC2)N=C(c2ccc(OCCCO)cc2)O[C@H]1c1ccccc1CN=[N+]=[N-] | 0.622 |
| COC(=O)[C@@]1(Cc2ccccc2)[C@H]2c3cc(C(=O)N4CCCC4)n(CCc4ccccn4)c3C[C@H]2CN1C(=O)c1ccccc1 | 1.02 |
| C=CCNC(=O)[C@@H]1[C@H]2C(=O)O[C@H](c3ccccc3)[C@H](c3ccccc3)N2[C@H](c2ccc(O)cc2)[C@@]12C(=O)N(C(=O)OCCOC)c1ccc(C#CC3=CCCCC3)cc12 | -0.294 |
| COCCOC(=O)N1C(=O)[C@@]2(c3cc(C#CC4(O)CCCCCC4)ccc31)[C@H](C(=O)N1CCc3cc(OC)c(OC)cc3C1)[C@H]1C(=O)O[C@H](c3ccccc3)[C@H](c3ccccc3)N1[C@@H]2c1ccc(OCCO)cc1 | -0.219 |
| C=C(C(=O)CC[C@H](OC(=O)c1ccccc1-c1ccccc1C(=O)O)c1cccc(OCCO)c1)C(C)C | -0.265 |
| CC(C)c1ccc(NN2C(C(O)c3ccc(F)cc3)C=CC3C(=O)N(c4ccccc4)C(=O)C32)cc1 (stereo not given) | 0.775 |
| [N-]=[N+]=Nc1ccccc1C[C@@]1(C(=O)NCCN2CCOCC2)N=C(c2ccc(OCCCO)cc2)O[C@@H]1c1ccccc1N=[N+]=[N-] | 1.04 |
| CCOC(=O)[C@@H]1CCCCN1C(=O)C(=O)OC | -0.402 |
| COc1ccccc1CN1C(=O)c2ccccc2[C@](Cc2ccccc2I)(C(=O)O)[C@@H]1c1ccc(CO)cc1 | 0.485 |
| C=C[C@@H](OC)[C@H](OC(=O)Nc1ccc(OC)cc1)c1ccc(O)c(F)c1 | -0.54 |
